Among the data in PubChem BioAssay (Tox21) are Potency and outcome values, retold here.

Several values for one entry are separate records, joined by “and”; a condition that tells them apart may be missing. Equal entries are not always repeated. Inconclusive results are not listed. The source holds several records for some structures; these can differ, active in one and inactive in another. Activity calls are given as the source filed them. Unless noted, calls come from the whole dose curve; as a rule, active = well fitted curve in the direction sought with a large enough effect in the repeat runs; inconclusive = weak or mixed curves; inactive = no such curve, though single readings can be large; an effect the other way counts as inactive or inconclusive.

The nature of assay [1]: A CellTox Green Cytotoxicity Assay to monitor cytotoxicity in HEK293 cells - 32 hour (AID 1224881). Note: nearly all actives have a fitted effect of over 40% in size. Note: potency is the fitted concentration of half-maximal effect. A digest of the protocol: (§1)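 Cells (HEK293, 600/well) and dye reagent are dispensed together. After 5 h at 37 C, 23 nL compound is pinned in. Plates stay at 37 C for 40 h with fluorescence read at 0h, 8h, 16h, 24h, 32h and 40h.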
A short description of assay [2]: A CellTox Green Cytotoxicity Assay to monitor cytotoxicity in HepG2 cells - 0 hour (AID 1224882). Note: nearly all actives have a fitted effect of over 35% in size. Note: potency is the fitted concentration of half-maximal effect. In short, it runs like this: (§2)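 Cells and non-lytic dye reagent are dispensed together (600 HepG2 cells/well) and incubated 5 h before DMSO compound transfer. Kinetic fluorescence is then recorded in the same wells during 40 h at 37 C.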
Assay [3] can be described thus: A CellTox Green Cytotoxicity Assay to monitor cytotoxicity in HepG2 cells - 32 hour (AID 1224883). Note: nearly all actives have a fitted effect of over 50% in size. Note: potency is the fitted concentration of half-maximal effect. In short, it runs like this:
as §2

Assay [4] in a line: A CellTox Green Cytotoxicity Assay to monitor cytotoxicity in HEK293 cells - 8 hour (AID 1224884). Note: nearly all actives have a fitted effect of over 35% in size. Note: potency is the fitted concentration of half-maximal effect. In short, it runs like this: as §1
Assay [5] in a line: qHTS RealTime-Glo MT Cell Viability Assay in HepG2 cells - 16 hour (AID 1224885). Note: nearly all actives have a fitted effect of over 50% in size. Note: potency is the fitted concentration of half-maximal effect. In short, it runs like this: (§3)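 Cells + NanoLuc/prosubstrate dispensed (600 cells/well) → 5 h at 37 C/5% CO2 → compounds in DMSO transferred → 40 h incubation at 37 C, luminescence read at 0, 8, 16, 24, 32, 40 h.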
In general terms: Quantitative high-throughput screening tests each substance at several concentrations.

Assay [6] is described as follows: qHTS RealTime-Glo MT Cell Viability Assay in HEK293 cells - 24 hour (AID 1224886). Note: nearly all actives have a fitted effect of over 50% in size. Note: potency is the fitted concentration of half-maximal effect. In short, it runs like this: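 Tox21 10K qHTS, HEK293, 600 cells/well, RealTime-Glo reagent co-dispensed with cells; 5 h preincubation, compound by pintool, 37 C, luminescence at 0–40 h.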
The nature of assay [7]: qHTS RealTime-Glo MT Cell Viability Assay in HEK293 cells - 8 hour (AID 1224887). Note: nearly all actives have a fitted effect of over 50% in size. Note: potency is the fitted concentration of half-maximal effect. In short, it runs like this:
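Real-time viability in HEK293: signal arises when living cells convert a prosubstrate for NanoLuc in the medium, so luminescence tracks viable cell number. Compound (23 nL, DMSO) added 5 h post-seeding; kinetic reads at 0–40 h, 37 C.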

A short description of assay [8]: A CellTox Green Cytotoxicity Assay to monitor cytotoxicity in HEK293 cells - 16 hour (AID 1224888). Note: nearly all actives have a fitted effect of over 35% in size. Note: potency is the fitted concentration of half-maximal effect. A digest of the protocol: as §1
A short description of assay [9]: qHTS RealTime-Glo MT Cell Viability Assay in HepG2 cells - 0 hour (AID 1224889). Note: nearly all actives have a fitted effect of over 50% in size. Note: potency is the fitted concentration of half-maximal effect. In short, it runs like this:
as §3

The nature of assay [10]: A CellTox Green Cytotoxicity Assay to monitor cytotoxicity in HepG2 cells - 8 hour (AID 1224890). Note: nearly all actives have a fitted effect of over 45% in size. Note: potency is the fitted concentration of half-maximal effect. A digest of the protocol: as §2
Assay [11] in a line: qHTS assay to identify small molecule antagonists of the estrogen receptor alpha (ER-alpha) signaling pathway using the BG1 cell line in the presence of 0.1 nM 17-beta-estradiol - cell viability counter screen (AID 1259241). Note: nearly all actives have a fitted effect of over 40% in size. Note: potency is the fitted concentration of half-maximal effect. A digest of the protocol:
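CellTiter-Fluor read (30 min, 37C) on ER-alpha/ERE-luc VM7Luc4E2 cells; 22 hr compound treatment; agonist 0.1 nM E2 final; same-well multiplex.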

Assay [12] can be described thus: qHTS assay to identify small molecule antagonists of the androgen receptor (AR) signaling pathway using the MDA cell line in the presence of 0.5 nM R1881 - cell viability counter screen (AID 1259242). Note: nearly all actives have a fitted effect of over 45% in size. Note: potency is the fitted concentration of half-maximal effect. In short, it runs like this:
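Steps: plate MDA-kb2 cells, rest 5 hr at 37C without CO2; pin in compounds in DMSO; add R1881 to 0.5 nM final; incubate 16 hr; add CellTiter-Fluor, 30 min; read fluorescence.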

Assay [13] deals with Estrogen receptor (Homo sapiens) (UniProt P03372). Put plainly: qHTS assay to identify small molecule antagonists of the estrogen receptor alpha (ER-alpha) signaling pathway using the BG1 cell line in the presence of 0.1 nM 17-beta-estradiol (AID 1259244). Note: nearly all actives have a fitted effect of over 50% in size. Note: potency is the fitted concentration of half-maximal effect. A digest of the protocol:
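Antagonist mode: compounds in DMSO are pinned onto VM7Luc4E2 reporter cells, 0.1 nM final 17beta-estradiol is added, and after 22 h at 37C luciferase luminescence is measured with ONE-Glo.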

Assay [14] is described as follows: qHTS assay to identify small molecule HDAC inhibitors (AID 1259364).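 Note: wild-type HCT-116 cells with endogenous class I/II HDAC activity; top concentration of the series differs between compounds; nearly all actives have a fitted effect of over 45% in size.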 In short, it runs like this: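 Cells (HCT-116, wild type) are seeded at 1,500 per well, incubated overnight, treated with compound in DMSO for 2 hr, then developed with HDAC-Glo I/II reagent for 30 min at room temperature.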
The nature of assay [15]: qHTS assay to identify small molecule HDAC inhibitors - cell viability counter screen (AID 1259365). Note: nearly all actives have a fitted effect of over 50% in size. Note: potency is the fitted concentration of half-maximal effect. A digest of the protocol:
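To flag cytotoxic hits, 1,500 wild-type HCT-116 cells per well, plated the day before, receive test compounds for 2hr at 37 C before CellTiter-Glo reagent and a luminescence read.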

Assay [16] is described as follows: qHTS assay to identify small molecule agonists of the sonic hedgehog signaling (Shh) pathway - cell viability counter screen (AID 1259366). Note: nearly all actives have a fitted effect of over 50% in size. Note: potency is the fitted concentration of half-maximal effect. In short, it runs like this: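 Fluorescence from CellTiter-Fluor reports live cells in this counter screen. NIH/3T3-derived Gli1-Luc reporter cells receive test compounds for 24hr at 37C; reagent goes in at 23hr.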
A short description of assay [17]: qHTS assay to identify small molecule antagonists of the sonic hedgehog signaling (Shh) pathway - cell viability counter screen (AID 1259367). Note: nearly all actives have a fitted effect of over 55% in size. Note: potency is the fitted concentration of half-maximal effect. In short, it runs like this: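 Cytotoxicity was assessed in parallel with Shh reporter activity by measuring live-cell protease fluorescence (CellTiter-Fluor) in NIH/3T3 cells stably carrying Gli1-Luc, treated with compound under conditioned medium stimulation for 23 hr plus 1 hr reagent incubation.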

The nature of assay [18]: qHTS assay to identify small molecule phospholipidosis (PLD) inducers (AID 1259344; active = well fitted curve in the direction sought with a large enough effect; an effect the other way counts as inactive or inconclusive). A digest of the protocol: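 Cells (HepG2, 900 per well) attach for 4 h, receive LipidTOX Red and compound together, incubate 24 h at 37 C, are fixed 30 min with paraformaldehyde/Hoechst, then imaged at one site per well.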
A short description of assay [19]: qHTS assay to identify small molecule agonists of the sonic hedgehog signaling (Shh) pathway (AID 1259368; calls by dose curve;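 note: NIH/3T3-derived 3T3Gli1-Luc cells carrying a stable Gli1-driven firefly luciferase reporter; series mostly up to about 92 µM; nearly all actives have a fitted effect of over 15% in size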). A digest of the protocol: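 Cells of a mouse NIH/3T3 clone stably expressing luciferase under the Gli1 transcriptional response element are exposed to test chemicals for 24 hr at 37 C. Pathway activation is detected as a rise in luminescence.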
Assay [20] addresses Androgen receptor (Homo sapiens) (UniProt P10275). Put plainly: qHTS assay to identify small molecule antagonists of the androgen receptor (AR) signaling pathway using the MDA cell line in the presence of 0.5 nM R1881 (AID 1259243). In short, it runs like this:
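Stably transfected MDA-kb2 cells express luciferase from an MMTV promoter bearing both AR and GR response elements. Compounds plus 0.5 nM R1881 (final) were incubated 16 hr at 37C without CO2, then luminescence measured.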

Estrogen receptor (Homo sapiens), sequence (P03372 whole entry, looked up): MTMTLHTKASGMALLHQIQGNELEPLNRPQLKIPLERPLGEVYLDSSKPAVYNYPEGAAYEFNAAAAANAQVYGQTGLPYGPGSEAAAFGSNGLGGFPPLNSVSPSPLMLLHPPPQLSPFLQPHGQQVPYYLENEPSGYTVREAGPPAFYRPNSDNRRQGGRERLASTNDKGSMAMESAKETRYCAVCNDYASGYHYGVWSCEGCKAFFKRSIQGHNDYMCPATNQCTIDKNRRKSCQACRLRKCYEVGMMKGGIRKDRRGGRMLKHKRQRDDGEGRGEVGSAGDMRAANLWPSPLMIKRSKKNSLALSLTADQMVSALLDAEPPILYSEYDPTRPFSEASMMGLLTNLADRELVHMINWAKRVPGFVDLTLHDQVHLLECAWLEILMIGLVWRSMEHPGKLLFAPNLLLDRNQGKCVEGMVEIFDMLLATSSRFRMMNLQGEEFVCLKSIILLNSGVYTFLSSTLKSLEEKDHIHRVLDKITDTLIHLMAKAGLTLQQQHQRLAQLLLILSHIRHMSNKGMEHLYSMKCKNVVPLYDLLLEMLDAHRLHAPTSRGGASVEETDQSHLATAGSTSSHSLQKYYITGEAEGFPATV
Androgen receptor (Homo sapiens), sequence (P10275 whole entry, looked up): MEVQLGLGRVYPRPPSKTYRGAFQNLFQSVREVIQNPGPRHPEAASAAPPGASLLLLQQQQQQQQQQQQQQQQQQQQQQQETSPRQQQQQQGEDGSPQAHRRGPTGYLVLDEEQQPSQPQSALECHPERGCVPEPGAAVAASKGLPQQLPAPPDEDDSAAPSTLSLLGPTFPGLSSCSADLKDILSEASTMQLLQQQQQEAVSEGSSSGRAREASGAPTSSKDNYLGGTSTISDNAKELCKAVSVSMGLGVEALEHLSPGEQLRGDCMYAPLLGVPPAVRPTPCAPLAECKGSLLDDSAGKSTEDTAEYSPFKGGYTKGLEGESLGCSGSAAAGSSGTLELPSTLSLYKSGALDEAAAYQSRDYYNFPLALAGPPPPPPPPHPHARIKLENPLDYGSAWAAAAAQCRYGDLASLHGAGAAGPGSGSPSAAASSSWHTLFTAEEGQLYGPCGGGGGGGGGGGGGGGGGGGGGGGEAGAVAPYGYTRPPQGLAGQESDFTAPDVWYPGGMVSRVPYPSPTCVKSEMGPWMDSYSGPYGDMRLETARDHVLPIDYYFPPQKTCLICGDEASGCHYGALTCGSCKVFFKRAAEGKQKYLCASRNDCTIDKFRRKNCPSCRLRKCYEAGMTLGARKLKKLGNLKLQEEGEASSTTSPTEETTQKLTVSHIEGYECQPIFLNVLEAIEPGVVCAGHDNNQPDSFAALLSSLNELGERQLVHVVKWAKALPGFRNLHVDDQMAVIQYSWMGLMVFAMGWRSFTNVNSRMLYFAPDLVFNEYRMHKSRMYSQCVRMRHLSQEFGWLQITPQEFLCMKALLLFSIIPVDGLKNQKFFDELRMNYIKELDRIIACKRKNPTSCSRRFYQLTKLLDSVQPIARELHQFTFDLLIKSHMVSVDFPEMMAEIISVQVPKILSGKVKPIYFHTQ

Regarding `CCC[CH2][Sn]([Cl])([CH2]CCC)[CH2]CCC`, the Potency is 618 nM (active) and 776 nM (active) in assay [1]; 1.74 µM (active) and 1.23 µM (active) in [3]; 6.18 µM (active) and 7.76 µM (active) in assay [4]; 2.19 µM (active) and 692 nM (active) in assay [5]; 347 nM (active) and 549 nM (active) in [6]; 618 nM (active) and 1.23 µM (active) in [7]. Besides, the Potency is 3.1 µM (active) and 5.49 µM (active) in assay [8]; 3.47 µM (active) and 1.95 µM (active) in assay [10]; 7.71 µM (active) and 6.11 µM (active) in assay [11]; 1.09 µM (active) and 686 nM (active) in assay [12]; 487 nM (active) and 433 nM (active) in assay [13]; 19.4 µM (active) and 17.2 µM (active) in assay [15]. Further, the Potency in assay [16] is 217 nM (active) and 386 nM (active); in [17], 487 nM (active) and 770 nM (active). The Potency result in assay [2], in assay [9] and in [14] was “inactive” throughout.
In the case of `C[C@]12CCC(=O)C=C1CC[C@@H]1[C@@H]2CC[C@@]2(C)[C@H]1CC[C@]2(C)O`, the Potency in assay [1] is 44 µM (active) and inactive; in assay [2], 19.7 µM (active) and inactive; in assay [3], 22.1 µM (active); in assay [4] it was 44 µM (active) and inactive; in [6], 19.7 µM (active); in assay [9] it was 14.3 µM (active) and 9.52 µM (active). Further, the Potency in assay [10] is 22.1 µM (active) and inactive; in assay [13], 30.9 µM (active) and inactive. The Potency result in assay [5], in assay [7], in assay [11], in [14], in assay [15] and in [17] was “inactive” in each case. The Potency entry in assay [19] is “inactive”. Also, in assay [18], the outcome was inactive.
As for `CC(C)=CC1C(C(=O)OCc2cccc(Oc3ccccc3)c2)C1(C)C` (configuration not stated), the Potency entry in [1], in assay [2], in assay [3], in [4], in assay [5] and in assay [6] was “inactive” each time. Besides, the Potency result in assay [7], in assay [8], in assay [9], in [11], in [13] and in assay [14] was “inactive” in each case. Also, the Potency result in [15], in assay [17] and in [19] was “inactive” in each case. Moreover, the call in assay [18] was inactive.
`C=CC(=O)OCC(CC)(COC(=O)C=C)COC(=O)C=C`: the Potency is 5.64 µM (active) and 11 µM (active) in [1]; 14.2 µM (active) in assay [3]; 4 µM (active) and 11 µM (active) in [6]; 28.3 µM (active) and 21.9 µM (active) in assay [7]; 70.4 µM (active) in assay [11]; 31.5 µM (active) in assay [12]. Moreover, the Potency in assay [20] is 4.99 µM (active) and 13.7 µM (active); in [13], 22.3 µM (active) and inactive; in [16], 11.2 µM (active) and 9.69 µM (active); in [17] it was 8.87 µM (active) and 9.69 µM (active). The Potency entry in [2], in [4], in [8], in assay [9], in [10] and in [14] was “inactive” in each case. In addition, the Potency result in [19] is “inactive”.
Turning to `NN=C(N)N`, the Potency result in [1], in assay [2], in assay [3], in assay [4], in [5] and in [6] was “inactive” in each case. Moreover, the Potency entry in [7], in [8], in [9], in assay [11], in assay [12] and in assay [14] was “inactive” in each case. Further, the Potency result in [15], in [16], in assay [17] and in assay [19] was “inactive” throughout. Also, in [18], the compound was called inactive.
Consider `COc1ccc(CO)cc1`, for which the Potency result in [1], in assay [2], in assay [3], in [4], in assay [5] and in assay [6] was “inactive” each time. Besides, the Potency entry in assay [7], in assay [8], in assay [9], in assay [11], in assay [14] and in assay [15] was “inactive” throughout. The Potency entry in assay [16] and in [17] was “inactive” in each case.
